Data as given in PubChem BioAssay (EPA / NIEHS).
Records with an inconclusive call do not appear. Active and inactive are the calls of the source. Rule for the calls: active = hit-call score of the fitted dose curve at least 0.9, where 1 is the maximum; inconclusive = response in the unintended direction; inactive = score below 0.9.

Each compound was assayed against Androgen receptor (Homo sapiens) (UniProt P10275) (assay: ATG_AR_TRANS: Attagene TRANS-FACTORIAL HepG2 Assay for human Androgen Receptor (AR) (AID 2282973)). Conditions: HepG2 Attagene TRANS-FACTORIAL AR reporter transcription.
Sequence of Androgen receptor (Homo sapiens) (P10275 whole entry, looked up, the tested form may be a part): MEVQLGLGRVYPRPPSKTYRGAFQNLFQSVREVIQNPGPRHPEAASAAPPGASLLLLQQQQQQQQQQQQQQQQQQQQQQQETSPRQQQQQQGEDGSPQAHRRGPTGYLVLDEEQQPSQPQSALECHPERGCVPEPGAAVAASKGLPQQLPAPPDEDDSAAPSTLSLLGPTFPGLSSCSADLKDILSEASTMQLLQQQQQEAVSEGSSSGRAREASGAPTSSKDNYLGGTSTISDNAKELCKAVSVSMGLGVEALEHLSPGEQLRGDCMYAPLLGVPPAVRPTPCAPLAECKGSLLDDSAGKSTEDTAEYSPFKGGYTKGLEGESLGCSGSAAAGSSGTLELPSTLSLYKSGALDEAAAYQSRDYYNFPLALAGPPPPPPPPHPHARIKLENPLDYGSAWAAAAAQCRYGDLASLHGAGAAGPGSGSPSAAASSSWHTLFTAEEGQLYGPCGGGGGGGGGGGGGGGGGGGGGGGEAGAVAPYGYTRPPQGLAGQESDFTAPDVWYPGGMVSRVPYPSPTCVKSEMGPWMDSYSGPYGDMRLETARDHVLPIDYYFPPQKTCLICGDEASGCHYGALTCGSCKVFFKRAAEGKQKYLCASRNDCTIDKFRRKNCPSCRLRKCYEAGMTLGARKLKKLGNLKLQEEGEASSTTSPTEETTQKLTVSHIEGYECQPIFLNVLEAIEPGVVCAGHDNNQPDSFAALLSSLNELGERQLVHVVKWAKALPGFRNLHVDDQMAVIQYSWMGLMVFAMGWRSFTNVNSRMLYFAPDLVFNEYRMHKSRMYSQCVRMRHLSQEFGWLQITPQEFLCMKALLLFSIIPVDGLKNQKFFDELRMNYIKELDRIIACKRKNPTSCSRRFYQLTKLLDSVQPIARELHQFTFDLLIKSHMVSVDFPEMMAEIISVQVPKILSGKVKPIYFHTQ
Procedure, shortened: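 Transcriptional activity of an exogenous AR–Gal4 fusion read as GAL4-UAS reporter transcript levels in transfected human HepG2 cells after 24 h dosing. Detection via RT-PCR, 6-FAM labelling, HpaI digest and capillary electrophoresis; increase over DMSO baseline.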

SMILES	outcome
CC1CCC(C(=O)O)CC1 (stereo not given)	inactive
CC1CNCC(C)O1 (stereo not given)	inactive
c1ccc2[nH]ccc2c1	inactive
O=C(c1ccccc1)c1ccc(Cl)cc1	inactive
C=CCOC(=O)/C=C\C(=O)OCC=C	inactive
O=S(=O)(O)c1ccc(Nc2nc(Nc3ccc(C=Cc4ccc(Nc5nc(Nc6ccc(S(=O)(=O)O)cc6)nc(N(CCO)CCO)n5)cc4S(=O)(=O)O)c(S(=O)(=O)O)c3)nc(N(CCO)CCO)n2)cc1	inactive
CC1=Nc2ccc3ccccc3c2C1(C)C	inactive
OCCN1CN(CCO)CN(CCO)C1	inactive
COCCOCCC[Si](C)(O[Si](C)(C)C)O[Si](C)(C)C	inactive
NC(=O)C(F)(F)C(F)(F)C(F)(F)C(F)F	inactive
CCN(CC)c1ccc(C(=C2C=CC(=[N+](CC)CC)C=C2)c2ccc(S(=O)(=O)O)cc2S(=O)(=O)[O-])cc1	inactive
O=C(O)C(F)(F)C(F)(F)C(F)(F)C(F)(F)C(F)(F)C(F)(F)C(F)(F)C(F)(F)Cl	inactive
CC(=O)c1ccc(S(=O)(=O)NC(=O)NC2CCCCC2)cc1	inactive
NCC(F)(F)C(F)(F)C(F)(F)C(F)(F)C(F)(F)C(F)(F)C(F)(F)F	inactive
COC(C)(C)CC(C)=O	inactive
CCOc1nc(F)cc2nc(S(=O)(=O)Nc3c(Cl)cccc3C(=O)OC)nn12	inactive
CCC(C)c1cc([N+](=O)[O-])cc([N+](=O)[O-])c1OC(=O)OC(C)C (stereo not given)	inactive
[Cl][Bi]([Cl])([c]1ccccc1)([c]1ccccc1)[c]1ccccc1	inactive
CCCCCCCCCCCCOCCO	inactive
CCc1cccc(CC)c1NC(=O)C(=O)O	inactive

SMILES	outcome
C=CC(C)(CCC=C(C)C)OC(=O)C=Cc1ccccc1 (stereo not given)	inactive
CN(C)CCOc1ccc(/C(=C(/CCCl)c2ccccc2)c2ccccc2)cc1	inactive
Cc1cc(O)c(C(C)(C)C)cc1C(C)(C)C	inactive
Nc1ccnc(=O)[nH]1	inactive
COCCOCCOC	inactive
FC(F)(F)COC(OCC(F)(F)F)OCC(F)(F)F	inactive
Cc1cccc(C)n1	inactive
c1ccc2cc(Nc3ccc(Nc4ccc5ccccc5c4)cc3)ccc2c1	inactive
FC(F)=C(F)C(F)(F)C(F)(F)C(F)(F)C(F)F	inactive
CCC(C)(C)C1CCC(=O)CC1	inactive
CC(C)(C)c1n[nH]c(=O)n(N)c1=O	inactive
COc1cc(C(C)C)ccc1C	inactive
CN(C)c1ccc(C(c2ccccc2)c2ccc(N(C)C)cc2)cc1	inactive
BrCc1cccc(Oc2ccccc2)c1	inactive
CCCCCCOC(=O)c1ccccc1O	inactive
CO[Si](CCC1CCC2OC2C1)(OC)OC (stereo not given)	inactive
CC=CC(F)(F)C(F)(F)C(F)(F)F	inactive
O=C(O)C(F)(F)C(F)(F)C(F)(F)C(F)(F)C(F)(F)C(F)(F)C(F)(F)C(F)(F)C(F)(F)C(F)(F)C(F)(F)C(F)(F)C(F)(F)F	inactive
Cc1ccc(C2OC[C@@H]3OC(c4ccc(C)cc4)O[C@H]([C@H](O)CO)[C@@H]3O2)cc1 (stereo not given in full)	inactive
CC(C)(CO)COC(=O)C(C)(C)CO	inactive
